Screening results deposited in PubChem by National Center for Advancing Translational Sciences (NCATS).
The list is not random: actives were taken first. Their share in the collection is about 17%.
TDP1 cell CPT: growth inhibition of DT40 Tdp1-/-;hTDP1 cells with camptothecin (screen for TDP1 inhibitors). chicken DT40 Tdp1-/-;hTDP1 cells + 20 nM CPT, ATP luminescence, 48 h. Potency, µM (top dose mostly 46.2 µM), inactives show at the top dose activity change, negative = growth inhibition, usual class: inhibitors. 12% of 420,000 active; also: % is scaled to controls: 0 for no effect and ±100 for the full control effect; nearly all actives have a fitted effect of over 55% in size
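Chicken DT40 Tdp1-/- cells complemented with human TDP1, 400 cells/well, exposed to compounds plus 20 nM camptothecin for at least 48 h at 37 C; viability read as ATP content by CellTiter-Glo luminescence.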
TDP1 inh: blocks human tyrosyl-DNA phosphodiesterase 1; Q9NUW8; recombinant TDP1, AlphaScreen DNA substrate cleavage; Potency, µM (top dose mostly 130 µM), for the others: at the top dose activity change, negative = inhibition, hits mostly inhibitors; 0.28% of 350,000 active; AID 485290; also: % is scaled to controls: 0 for no effect and ±100 for the full control effect; nearly all actives have a fitted effect of over 40% in size
Target sequence (Q9NUW8 whole entry, looked up): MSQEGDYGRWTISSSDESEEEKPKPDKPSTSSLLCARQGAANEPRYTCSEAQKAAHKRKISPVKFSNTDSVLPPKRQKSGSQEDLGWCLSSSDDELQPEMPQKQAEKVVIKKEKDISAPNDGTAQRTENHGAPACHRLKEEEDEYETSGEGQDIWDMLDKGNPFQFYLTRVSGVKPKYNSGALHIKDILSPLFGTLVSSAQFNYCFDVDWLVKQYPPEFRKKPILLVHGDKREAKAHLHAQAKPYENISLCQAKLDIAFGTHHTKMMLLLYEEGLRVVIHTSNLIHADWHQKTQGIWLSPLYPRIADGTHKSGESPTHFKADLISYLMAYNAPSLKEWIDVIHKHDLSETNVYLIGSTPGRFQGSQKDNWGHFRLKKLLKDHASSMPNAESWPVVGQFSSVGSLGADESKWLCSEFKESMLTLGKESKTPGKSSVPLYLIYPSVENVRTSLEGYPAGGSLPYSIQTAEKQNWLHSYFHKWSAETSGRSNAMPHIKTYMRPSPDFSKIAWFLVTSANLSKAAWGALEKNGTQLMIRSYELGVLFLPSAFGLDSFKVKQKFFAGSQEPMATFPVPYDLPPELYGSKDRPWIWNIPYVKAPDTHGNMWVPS
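Enzyme-compound mixtures sat 15 min at room temperature, followed by a 5 min reaction with 15 nM final substrate and 10 min with AlphaScreen beads. Recombinant human Tdp1 was used at 1 nM final.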
ClpP mod: qHTS Assay for Activators of ClpP; ATP-dependent Clp protease proteolytic subunit (Bacillus subtilis (strain 168)), P80244; purified B. subtilis ClpP, FRET peptide cleavage, 20 min; Potency, µM (series often up to 57.5 µM), for inactives: at the highest dose activity change, negative = active; 1.9% of 340,000 active; AID 651965, 2013; active = well fitted falling curve with a large enough effect; inconclusive = small, poorly fitted or top-dose-only effect; inactive = no such curve, though single readings can be large or run the other way; also: the source files actives as falling curves though it sought activators and does not explain the sign; nearly all actives have a fitted effect of over 65% in size
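Buffer: 100 mM Tris/HCl pH8, 100 mM KCl, 0.05% low protease BSA, 2.5% glycerol, 0.01% Tween-20. ClpP 10 microg/mL final; 20 min RT; delta FRET normalized to ADEP and DMSO controls.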
TDP1 cell noCPT: qHTS for Inhibitors of human tyrosyl-DNA phosphodiesterase 1 (TDP1): qHTS in cells in absence of CPT; Potency, µM (titrated, usually from 46.2 µM), without a hit: at the top dose activity change, negative = growth inhibition, hits mostly inhibitors; AID 686978, 2013; 15% of 420,000 active; DT40 Tdp1-/- hTDP1 cells, no CPT, ATP luminescence, 48 h; also: % is scaled to controls: 0 for no effect and ±100 for the full control effect; nearly all actives have a fitted effect of over 55% in size
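Compound effects on proliferation are scored in DT40 Tdp1-/-;hTDP1 cells in the absence of CPT. ATP levels (CellTiter-Glo luminescence) are recorded after a ≥48 hr, 37 °C incubation.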
The depositor's hits bear a star; ? = inconclusive; nt = no result shown; [ ] = remark or other dose. Unless noted, calls follow the shape of the dose curve; as a rule, active = well fitted curve in the direction sought with a large enough effect; inconclusive = small, poorly fitted or top-dose-only effect, or another doubt; inactive = no such curve, though single readings can be large; an effect the other way counts as inactive or inconclusive. Potency is read from the fitted curve at half-maximal effect.

SMILES	TDP1 cell CPT	TDP1 inh	ClpP mod	TDP1 cell noCPT
COc1ccc(CC(=O)Nc2ccc3nc(Nc4ccc(OC)cc4)cc(C)c3c2)cc1	?	11%	4%	23µM*
CC(=O)Nc1ccc(S(=O)(=O)Nc2ccc3c(c2)OCCO3)cc1	?	1%	nt	7.3µM*
CCOc1cc(/C=N\Nc2ccc([N+](=O)[O-])cc2)ccc1OCC(=O)Nc1ccc(C)c(C)c1	23µM*	6%	0%	15µM*
COc1ccccc1N1CCN(CCOc2c(OC)cccc2OC)CC1	18µM*	5%	-3%	?
CC1(C(=O)NCC2CCCCC2)CCN1C(=O)Cc1ccc(-c2ccccc2)cc1 (centres undefined)	?	nt	0%	23µM*
Cc1cc2ccccc2n1CCNC(=O)C1CCCC1	-3%	-2%	-3%	?
CC(=O)Nc1ccc(NS(=O)(=O)c2cccc3ccccc23)cc1	?	0%	-1%	-18%
Cc1noc(C)c1C(=O)OCC(=O)/C=C1/N(C)c2ccccc2C1(C)C	?	nt	nt	12µM*
O=C1N[C@H](Cc2ccccc2)C(=O)N1Cc1cccc2ccccc12	nt	7%	nt	nt
CC(=O)NC(c1ccccc1)c1nc(-c2cccs2)cs1 (centres undefined)	-20%	nt	-2%	?
COc1ccc(N(CC(=O)Nc2cc(Cl)ccc2OC)S(=O)(=O)c2c(C)noc2C)cc1	3.3µM*	0%	1%	4.1µM*
C=C1C(=O)OC2CC1C(O)CC(C)=CCCC(C)=CC(O)CC2C (centres undefined)	2.9µM*	nt	-1%	3.3µM*
COc1ccc(CCNC(=O)CN2CCN(c3ccccc3Cl)CC2)cc1	-22%	1%	0%	?
CCC(=O)Nc1cc(=O)[nH]c2nc(-c3ccc(Cl)cc3)nn12	?	5%	-7%	18µM*
Cc1ccc(NS(=O)(=O)c2cc3[nH]c(=O)c(=O)[nH]c3cc2C)c(C)c1	5%	nt	?	6%
CC(C)Cc1nc(N2CCOCC2)c(C#N)c2c1COC(C)(C)C2	-14%	6%	28µM*	?
Cc1ccc(Cn2nnc3c(=O)[nH]c(C4CCN(S(=O)(=O)c5cc(C)ccc5C)CC4)nc32)cc1	?	6%	1%	23µM*
CCOC(=O)C(NC(=O)c1cccc(Cl)c1)(OCc1ccc(F)cc1)C(F)(F)F (centres undefined)	?	5%	-2%	?
Cc1ccccc1Cn1cnc2nc3c(cc2c1=O)CC(C)CC3 (centres undefined)	16µM*	-1%	-6%	2.6µM*
CCN(CC)Cc1nc2c(c(=O)[nH]1)C1(CCCC1)Cc1ccccc1-2	21µM*	5%	-5%	?
O=C(NCCc1ccccc1)c1nnc(Cc2cccc(F)c2)o1	-12%	-5%	-4%	-23%
CCN1CCN(C(=O)CN(c2ccc(F)cc2)S(=O)(=O)c2ccc(OC)c(OC)c2)CC1	7%	4%[56.1 µM]	1%	1%
CCS(=O)(=O)c1oc(-c2ccc(F)cc2)nc1S(=O)(=O)c1ccc(Br)cc1	0.92µM*	7%	-6%	1.2µM*
Clc1ccc(OCCN2CCCCC2)c(Cl)c1	-8%	-2%	0%	-21%
CN(C)S(=O)(=O)c1ccc(N2CCCC2)c(C(=O)Nc2ccccc2N2CCOCC2)c1	-25%	7%	-3%	?
Cc1nn(-c2ccc(NC(=O)c3ccncc3)cc2)c(C)c1Cl	?	-9%	nt	?
